Test results: PubChem BioAssay (NCI)
The panel holds about 83,000 compounds, 20% with a hit somewhere; the sample as a whole holds those more often.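 For each line, cells grew in 96-well plates with the test compound present at a single concentration for 48 hours.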 Activity calls are given as the source filed them. How the source made its calls: active means growth percent below 10; inactive means the rest.

Columns and labels:
Test in all cases: NCI-60 one-dose screen, 48 h (100 = growth as untreated, 0 = no growth, -100 = all killed)
[1] = test system: RPMI-8226 leukemia; details: 10 µM unless noted
[2] = test system: OVCAR-8 ovarian; details: 10 µM unless noted
[3] = test system: OVCAR-5 ovarian; details: 10 µM unless noted
[4] = test system: OVCAR-4 ovarian; details: 10 µM unless noted
[5] = test system: SK-OV-3 ovarian; details: 10 µM unless noted
[6] = test system: IGROV1 ovarian; details: 10 µM unless noted
[7] = test system: OVCAR-3 ovarian; details: 10 µM unless noted
[8] = test system: HS 578T breast; details: 10 µM
[9] = test system: NCI/ADR-RES ovarian; details: 10 µM unless noted
[10] = test system: T-47D breast; details: 10 µM unless noted
[11] = test system: BT-549 breast; details: 10 µM unless noted
[12] = test system: MDA-MB-435 melanoma; details: 10 µM unless noted
[13] = test system: SW-620 colon; details: 10 µM unless noted
[14] = test system: MCF7 breast; details: 10 µM unless noted
[15] = test system: HCT-116 colon; details: 10 µM unless noted
[16] = test system: HCC-2998 colon; details: 10 µM unless noted
[17] = test system: KM12 colon; details: 10 µM unless noted
[18] = test system: SR leukemia; details: 10 µM unless noted

Q: For `O=[N+]([O-])c1ccccc1CN1CCCCC1`, which growth [1] is on record?
A: The growth was 109% (inactive).

Q: And the growth [2]?
A: The growth was 108% (inactive).

Q: And the growth [3]?
A: The growth was 102% (inactive).

Q: What about the growth [4] of the same compound?
A: Its growth is 114% (inactive).

Q: And the growth [5]?
A: Its growth is 127% (inactive).

Q: And the growth [6]?
A: Its growth is 114% (inactive).

Q: What about the growth [7] of the same compound?
A: Its growth is 109% (inactive).

Q: What about the growth [8] of the same compound?
A: Its growth is 118% (inactive).

Q: What about the growth [9] of the same compound?
A: Its growth is 104% (inactive).

Q: And the growth [10]?
A: The growth was 115% (inactive).

Q: And the growth [11]?
A: The growth was 98.4% (inactive).

Q: What about the growth [12] of the same compound?
A: The growth was 109% (inactive).

Q: What about the growth [13] of the same compound?
A: Its growth is 106% (inactive).

Q: What about the growth [14] of the same compound?
A: The growth was 108% (inactive).

Q: What about the growth [15] of the same compound?
A: The growth was 106% (inactive).

Q: And the growth [16]?
A: The growth was 101% (inactive).

Q: And the growth [17]?
A: Its growth is 128% (inactive).

Q: Which results are given for `Nc1cccc(S(=O)(=O)c2cccc(N)c2)c1`?
A: growth [1]: 110% (inactive); growth [2]: 113% (inactive); growth [3]: 99.7% (inactive); growth [4]: 102% (inactive); growth [5]: 120% (inactive); growth [6]: 114% (inactive); growth [7]: 113% (inactive); growth [8]: 118% (inactive); growth [9]: 115% (inactive); growth [10]: 104% (inactive); growth [11]: 111% (inactive); growth [12]: 111% (inactive); growth [13]: 115% (inactive); growth [14]: 105% (inactive); growth [15]: 112% (inactive); growth [16]: 126% (inactive); growth [17]: 129% (inactive)

Q: For `O=C1Cc2c([nH]c3ccc([N+](=O)[O-])cc23)-c2ccccc2N1`, which growth [18] is on record?
A: The growth was -8.53% (active).

Q: And the growth [1]?
A: Its growth is -22.1% (active).

Q: What about the growth [4] of the same compound?
A: Its growth is 16.7% (inactive).

Q: What about the growth [5] of the same compound?
A: The growth was 28.2% (inactive).

Q: What about the growth [6] of the same compound?
A: Its growth is -41.8% (active).

Q: What about the growth [7] of the same compound?
A: Its growth is -14.4% (active).

Q: What about the growth [8] of the same compound?
A: Its growth is 25.6% (inactive).

Q: What about the growth [9] of the same compound?
A: Its growth is 14.5% (inactive).

Q: And the growth [10]?
A: The growth was 22.1% (inactive).

Q: And the growth [11]?
A: The growth was 5.54% (active).

Q: What about the growth [12] of the same compound?
A: Its growth is 16.2% (inactive).

Q: And the growth [13]?
A: Its growth is -3.84% (active).

Q: And the growth [14]?
A: Its growth is 8.43% (active).

Q: And the growth [15]?
A: Its growth is 4.3% (active).

Q: What about the growth [16] of the same compound?
A: The growth was -34.5% (active).

Q: And the growth [17]?
A: Its growth is 4.23% (active).

Q: How did the growth [18] turn out when `COC(=O)C1(C)COP(=O)(NC23CC4CC(CC(C4)C2)C3)OC1` (centres undefined) was run?
A: The growth was 114% (inactive).

Q: And the growth [1]?
A: Its growth is 95.6% (inactive).

Q: And the growth [2]?
A: The growth was 107% (inactive).

Q: And the growth [4]?
A: Its growth is 97.7% (inactive).

Q: And the growth [5]?
A: The growth was 100% (inactive).

Q: And the growth [6]?
A: The growth was 106% (inactive).

Q: And the growth [8]?
A: The growth was 102% (inactive).

Q: And the growth [9]?
A: The growth was 93.9% (inactive).

Q: What about the growth [10] of the same compound?
A: Its growth is 111% (inactive).

Q: And the growth [11]?
A: The growth was 99.7% (inactive).

Q: What about the growth [12] of the same compound?
A: Its growth is 105% (inactive).

Q: And the growth [13]?
A: The growth was 100% (inactive).

Q: And the growth [14]?
A: Its growth is 102% (inactive).

Q: And the growth [15]?
A: Its growth is 108% (inactive).

Q: And the growth [17]?
A: The growth was 102% (inactive).

Q: How did the growth [18] turn out when `COc1ccc2[nH]c(C(=O)OCc3ccc4cccc(O)c4n3)cc2c1` was run?
A: Its growth is -3.51% (active).

Q: And the growth [1]?
A: The growth was -45.9% (active).

Q: What about the growth [2] of the same compound?
A: Its growth is 0.942% (active).

Q: And the growth [5]?
A: Its growth is 68.4% (inactive).

Q: What about the growth [6] of the same compound?
A: The growth was -91.2% (active).

Q: And the growth [7]?
A: Its growth is -84.8% (active).

Q: And the growth [8]?
A: Its growth is -8.82% (active).

Q: What about the growth [9] of the same compound?
A: The growth was -18.9% (active).

Q: What about the growth [10] of the same compound?
A: Its growth is -53.9% (active).

Q: What about the growth [11] of the same compound?
A: The growth was -79.3% (active).

Q: What about the growth [12] of the same compound?
A: Its growth is -86.2% (active).

Q: And the growth [13]?
A: The growth was -72.8% (active).

Q: What about the growth [14] of the same compound?
A: Its growth is -39% (active).

Q: And the growth [15]?
A: The growth was -77.7% (active).

Q: What about the growth [16] of the same compound?
A: Its growth is -35.8% (active).

Q: What about the growth [17] of the same compound?
A: The growth was 10.7% (inactive).

Q: For `CCc1oc2ccccc2c1C(=O)c1cc(I)c(O)c(I)c1`, which growth [1] is on record?
A: Its growth is 55.2% (inactive).

Q: And the growth [2]?
A: Its growth is 56.7% (inactive).

Q: And the growth [3]?
A: The growth was 86.5% (inactive).

Q: And the growth [4]?
A: Its growth is 71% (inactive).

Q: And the growth [5]?
A: The growth was 105% (inactive).

Q: What about the growth [6] of the same compound?
A: Its growth is 50.5% (inactive).

Q: And the growth [7]?
A: Its growth is 13.6% (inactive).

Q: And the growth [8]?
A: Its growth is 49.2% (inactive).

Q: And the growth [9]?
A: Its growth is -6% (active).

Q: What about the growth [10] of the same compound?
A: Its growth is 98.9% (inactive).

Q: And the growth [11]?
A: Its growth is 39.3% (inactive).

Q: And the growth [12]?
A: The growth was -25.9% (active).

Q: And the growth [13]?
A: The growth was 19.2% (inactive).

Q: What about the growth [14] of the same compound?
A: The growth was 33.8% (inactive).

Q: And the growth [15]?
A: The growth was 22.3% (inactive).

Q: What about the growth [16] of the same compound?
A: Its growth is 53.3% (inactive).

Q: And the growth [17]?
A: The growth was 27.2% (inactive).

Q: Which results are given for `C=C(C)C1CCC2(C(=O)O)CCC3(C)C(CCC4C5(C)CCC(O)C(C)(C)C5CCC43C)C12` (centres undefined)?
A: growth [18]: 9.38% (active); growth [1]: 7.96% (active); growth [3]: -87.3% (active); growth [4]: -40.7% (active); growth [5]: 28% (inactive); growth [6]: 7.47% (active); growth [7]: -56.1% (active); growth [9]: -54% (active); growth [10]: -1.03% (active); growth [11]: -57.5% (active); growth [12]: 48.6% (inactive); growth [13]: 19.6% (inactive); growth [14]: 1.31% (active); growth [15]: -88.5% (active); growth [17]: -26.6% (active)

Q: `CC1CCN(Cc2ccc(NC(=O)c3cc4ccc5cccnc5c4[nH]3)cc2)CC1` was tested. Which growth [18] did it give?
A: Its growth is 2.01% (active).

Q: What about the growth [1] of the same compound?
A: The growth was 19.8% (inactive).

Q: What about the growth [2] of the same compound?
A: The growth was 34.1% (inactive).

Q: And the growth [4]?
A: Its growth is 66.5% (inactive).

Q: And the growth [5]?
A: The growth was 12.7% (inactive).

Q: And the growth [6]?
A: The growth was 46.7% (inactive).

Q: What about the growth [7] of the same compound?
A: The growth was -14.3% (active).

Q: And the growth [8]?
A: The growth was 33.7% (inactive).

Q: And the growth [10]?
A: The growth was 38.4% (inactive).

Q: And the growth [11]?
A: The growth was 42.8% (inactive).

Q: What about the growth [12] of the same compound?
A: The growth was -67.6% (active).

Q: What about the growth [13] of the same compound?
A: The growth was 28.1% (inactive).

Q: What about the growth [14] of the same compound?
A: The growth was 27.2% (inactive).

Q: And the growth [15]?
A: Its growth is 13.6% (inactive).

Q: What about the growth [16] of the same compound?
A: The growth was 17.5% (inactive).

Q: What about the growth [17] of the same compound?
A: The growth was 15.1% (inactive).

Q: `CCN(CC)CCCC(C)N/C(c1cccc(OC)c1)=c1\c(=O)[nH]n(-c2c3ccccc3nc3ccccc23)c(=O)\c1=C(/NC(C)CCCN(CC)CC)c1cccc(OC)c1` (centres undefined) was tested. Which growth [18] did it give?
A: Its growth is 0.449% (active).

Q: And the growth [1]?
A: Its growth is -37.3% (active).

Q: What about the growth [2] of the same compound?
A: The growth was -7.7% (active).

Q: And the growth [4]?
A: The growth was -48.1% (active).

Q: What about the growth [5] of the same compound?
A: Its growth is -10.1% (active).

Q: What about the growth [6] of the same compound?
A: The growth was -6.96% (active).

Q: And the growth [7]?
A: The growth was -36.6% (active).

Q: And the growth [10]?
A: Its growth is -26.7% (active).

Q: And the growth [11]?
A: Its growth is -5.18% (active).

Q: And the growth [12]?
A: The growth was -91.1% (active).

Q: What about the growth [13] of the same compound?
A: Its growth is -21.6% (active).

Q: What about the growth [14] of the same compound?
A: Its growth is -12.7% (active).

Q: And the growth [15]?
A: The growth was -9.94% (active).

Q: And the growth [16]?
A: The growth was -72.7% (active).

Q: And the growth [17]?
A: Its growth is -47.4% (active).
